Screening results as filed in PubChem BioAssay.
The full list was thinned out, with hits kept by preference.
Dicer processing: blocks human Dicer maturation of pre-miR-21 | Q9UPY3 | cat-ELCCA pre-miR-21 Dicer processing, chemiluminescence; active compounds read high | z-score at 25 µM | 47,000 compounds, 6% hits; in the data active = z-score above about 3, passing the limit was not always enough;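 note: plate controls were vehicle for no effect and no enzyme for full effect; higher signal means more uncleaved substrate so more Dicer inhibition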
Target sequence (Q9UPY3 whole entry, looked up): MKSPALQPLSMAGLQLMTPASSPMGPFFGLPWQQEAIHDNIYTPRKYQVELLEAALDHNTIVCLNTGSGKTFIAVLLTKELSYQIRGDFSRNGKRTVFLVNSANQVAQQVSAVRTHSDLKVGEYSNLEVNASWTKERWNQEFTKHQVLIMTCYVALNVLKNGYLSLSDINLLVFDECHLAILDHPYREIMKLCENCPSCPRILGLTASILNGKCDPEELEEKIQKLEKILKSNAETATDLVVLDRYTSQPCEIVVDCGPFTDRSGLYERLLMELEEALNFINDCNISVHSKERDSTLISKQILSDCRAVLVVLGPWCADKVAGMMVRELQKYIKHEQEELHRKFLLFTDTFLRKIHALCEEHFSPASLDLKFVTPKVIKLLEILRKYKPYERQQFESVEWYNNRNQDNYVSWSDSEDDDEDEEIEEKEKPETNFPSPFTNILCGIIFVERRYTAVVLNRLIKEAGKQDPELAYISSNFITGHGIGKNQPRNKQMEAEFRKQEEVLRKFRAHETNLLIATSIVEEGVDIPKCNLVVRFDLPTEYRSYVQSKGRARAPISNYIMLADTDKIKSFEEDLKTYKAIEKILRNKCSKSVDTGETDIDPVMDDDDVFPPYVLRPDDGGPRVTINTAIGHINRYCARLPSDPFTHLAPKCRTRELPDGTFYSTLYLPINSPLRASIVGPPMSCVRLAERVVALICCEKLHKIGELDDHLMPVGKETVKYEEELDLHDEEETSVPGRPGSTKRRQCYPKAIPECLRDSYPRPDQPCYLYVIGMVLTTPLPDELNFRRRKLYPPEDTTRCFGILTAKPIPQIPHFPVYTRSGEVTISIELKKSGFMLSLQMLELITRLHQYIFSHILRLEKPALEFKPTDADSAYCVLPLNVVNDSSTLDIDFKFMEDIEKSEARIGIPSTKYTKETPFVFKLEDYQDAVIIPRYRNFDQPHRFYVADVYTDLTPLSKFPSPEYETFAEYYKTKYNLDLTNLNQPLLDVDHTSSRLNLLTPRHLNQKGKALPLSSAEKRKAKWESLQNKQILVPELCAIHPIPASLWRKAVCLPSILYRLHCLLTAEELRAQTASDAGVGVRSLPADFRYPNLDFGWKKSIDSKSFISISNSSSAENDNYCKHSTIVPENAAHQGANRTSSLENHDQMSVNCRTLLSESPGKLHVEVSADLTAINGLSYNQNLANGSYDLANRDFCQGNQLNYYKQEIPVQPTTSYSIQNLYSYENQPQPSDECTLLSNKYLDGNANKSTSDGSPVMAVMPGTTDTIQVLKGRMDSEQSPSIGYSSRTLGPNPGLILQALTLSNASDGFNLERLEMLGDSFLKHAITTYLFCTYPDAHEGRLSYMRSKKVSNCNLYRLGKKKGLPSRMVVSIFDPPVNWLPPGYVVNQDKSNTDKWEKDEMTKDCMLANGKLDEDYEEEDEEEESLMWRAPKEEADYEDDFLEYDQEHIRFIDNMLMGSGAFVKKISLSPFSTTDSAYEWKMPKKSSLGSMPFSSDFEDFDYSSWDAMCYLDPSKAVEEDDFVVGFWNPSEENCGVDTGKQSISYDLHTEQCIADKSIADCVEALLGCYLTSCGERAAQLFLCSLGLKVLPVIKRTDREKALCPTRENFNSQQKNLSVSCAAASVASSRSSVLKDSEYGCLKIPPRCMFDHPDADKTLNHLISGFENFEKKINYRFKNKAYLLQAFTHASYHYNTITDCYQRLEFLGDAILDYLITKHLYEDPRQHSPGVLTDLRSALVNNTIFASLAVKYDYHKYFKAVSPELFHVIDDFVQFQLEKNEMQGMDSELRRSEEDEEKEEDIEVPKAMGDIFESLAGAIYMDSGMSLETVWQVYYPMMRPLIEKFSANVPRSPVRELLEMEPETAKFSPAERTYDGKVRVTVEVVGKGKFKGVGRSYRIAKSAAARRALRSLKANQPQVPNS
An asterisk follows results filed as active.

SMILES	Dicer processing
CCS(=O)(=O)N1CCN(CC2CC=CCC2)CC1 (stereo not given)	3.7*
Cc1cc(C)n(Cc2ccc(Cl)cc2)c(=O)c1C#N	-0.9
O=C(c1ccccc1)N1c2ccccc2OC1c1ccc2c(c1)OCO2 (stereo not given)	-0.43
O=c1o[nH]c(-c2ccccc2)c1N=Nc1ccc(Br)c(Cl)c1	0.18
CC1=C(C(=O)OCCOC(C)C)C(c2ccc(O)cc2)C2=C(CCCC2=O)N1 (stereo not given)	0.26
O=[N+]([O-])c1ccc(S(=O)(=O)c2cc(Cl)ccc2Cl)[n+]([O-])c1	-1.2
CCCc1nnc(NC(=O)C(CC)Sc2nnc3c4ccccc4n(C)c3n2)s1 (stereo not given)	3.1*
Cn1c(=O)c2c(nc(Oc3ccc(F)cc3)n2C)n(C)c1=O	-0.44
C/C(=N\O)c1ccn(S(=O)(=O)c2ccc(Cl)cc2)c1	0.09
O=C1CC(c2ccccc2)CC(=O)N1c1ccc(Oc2ccc(Cl)cc2)cc1	-0.44
S=C(Nc1cc(Cl)ccc1Cl)N1CCCCC1CCN1CCOCC1 (stereo not given)	-1.5
Cc1ccc(-c2cn3c4ccccc4nc3n2CCCN2CCCCC2)cc1	2.9
CCc1sc(NC2=NS(=O)(=O)c3ccccc32)nc1-c1ccccc1	-0.27
CC1(C)Cc2c(c(N3CCOCC3)nc3sc4c(NCCCO)ncnc4c23)CO1	7
CSc1ccc(CNc2ncc(-c3ccc(Br)cc3)n2C)cc1	2.7
CCc1cn[nH]c1-c1c(F)cccc1F	-0.13
c1csc(-c2nnc(N3CCOCC3)c3ccccc23)c1	0.89
CCCCNC(=O)Oc1ccc(C2=NCCS2)cc1	-0.35
O=c1oc(-c2cccs2)nc2ccccc12	-0.19
Fc1ccccc1N1CCN(C2CCN(Cc3ccncc3)CC2)CC1	2.2
COC(=O)c1ccc(/C=C/c2cccc(Cl)c2)s1	0.7
COc1ccc(S(=O)(=O)N2CCSC2c2ccccc2)cc1 (stereo not given)	2.1
CSc1nc(-c2ccco2)nn1C(C)=O	-4.5
O=[N+]([O-])c1cc(C(F)(F)F)ccc1Sc1ccc(C(F)(F)F)cn1	-0.36
CC(C)(C)C(=O)O/N=C(\N)Cc1cccc2ccccc12	-1.2
SMILES	Dicer processing
O=C(O)Cn1c(SCc2ccccc2)nc2ccccc21	1.2
Cc1ccc(/C(O)=C2/C(=O)C(=O)N(CCN3CCOCC3)C23C(=O)N(C)c2ccccc23)cc1F (stereo not given)	4.2*
CCCCOC(=O)c1cccc2c1-c1ccccc1C2=O	0.16
Cc1c(Cl)cccc1-n1c(CCc2nc(-c3ccc(Cl)cc3)no2)n[nH]c1=S	-1.6
O=C(NCCNc1ncc(C(F)(F)F)cc1Cl)C(F)(F)Sc1ccccc1	5*
Cc1occc1-c1nnc(SCC(=O)O)o1	3.4*
CC(C)(C)C(=O)/C(C#N)=C/c1ccc([N+](=O)[O-])s1	-1.1
Cc1cc(S(=O)(=O)Nc2cccc(F)c2)c(C)c(S(=O)(=O)c2ccccc2)c1	1.8
CCOC(=O)c1ccc(NC(=S)NC(C)(C)CO)cc1	-1.5
CCOC(=O)C1=NN(c2ccccc2)C2(C(=O)c3ccccc3C2=O)C1c1ccc(C)cc1 (stereo not given)	-0.57
COc1ccc(C2=NN(C(=O)CCCC(=O)O)C(c3ccc(Cl)cc3)C2)cc1OC (stereo not given)	-1
CC(=O)Nc1cc(=O)oc2ccc(NC(=O)c3ccc(F)cc3)cc12	-0.3
O=C(Nc1ccc(OC(=O)N(c2ccccc2)c2ccccc2)cc1)N1CCOCC1	3.9*
CC(=Nc1ccccc1)c1cccs1	0.47
C[C@]12CC=CCC1CCC1C2CC[C@](C)(C(=O)O)C1/C=C1/Nc2ccccc2C1=O (stereo not given in full)	3.9*
Cc1nn2c3ccccc3n(CCN3CCCCC3)c2nc1=O	3.1*
Cc1cc2n(n1)C(c1cc(Br)ccc1O)Nc1ccccc1-2 (stereo not given)	4.6*
CC1=C(C(=O)Nc2ccc(C)cn2)C(c2cccc(Br)c2)C2=C(CC(C)(C)CC2=O)N1 (stereo not given)	1.3
CC(C)(C)c1nc2sc3c(c2c(=O)[nH]1)CCCC3	5.3*
CC(=O)Oc1ccc(OC(C)=O)c2c1[C@@H]1C=C[C@H]2CC1	0.7
CC(C)OC(=O)c1ccc(COC(=O)CCc2nc3ccccc3[nH]c2=O)cc1	3.4*
Cc1cc(N=C(N)N=C(N)N)ccc1Br	0.97
Nc1ccc2nc(-c3ccccc3)[nH]c2c1	-3.4
CSc1nc2c(Cl)cccc2c2c1c(=O)n(Cc1ccccc1)n2C	-1
O=C(c1ccc2c(c1)OCO2)N1CCN(Cc2ccc3c(c2)OCO3)CC1	-0.91
SMILES	Dicer processing
CCCC1=C(C(=O)OCC)C(c2ccc(O)cc2)n2c(nc3ccccc32)N1 (stereo not given)	3.6*
Cn1c(=O)c2c(nc(NCCO)n2Cc2cccc3ccccc23)n(C)c1=O	3.1*
COC(=O)C1=C(C)N=C2SCCC(=O)N2C1c1ccc(C(C)(C)C)cc1 (stereo not given)	0.32
Cc1ccc(CNCCN2CCOCC2)s1	-1.3
CNc1ncnc(NNC(=O)Nc2ccc(Cl)cc2)c1[N+](=O)[O-]	4.5*
COC(=O)c1ccc(C2Nc3c(C)cc(C)cc3-c3cc(C)nn32)cc1 (stereo not given)	-0.34
CN(C(=O)CN1CCOCC1)n1cnc2ccsc2c1=O	0.08
CN(C)Cc1c(O)ccc2c(=O)c(Oc3ccccc3Cl)c(C(F)(F)F)oc12	0.87
COCCCN1CN=C(SCc2ccc(Cl)cc2)NC1	-0.75
COc1cc(/C=C/c2cc(C(F)(F)F)[nH]c(=O)n2)ccc1O	-0.13
CSC1=NNC(c2nn(C)cc2Cl)S1 (stereo not given)	-0.28
CCOC(=O)c1sc(SCc2ccccc2)c2c1CC(c1ccc(C)cc1)CC2O (stereo not given)	1.4
C=CCNc1nc(-c2ccc(Cl)cc2)c(-c2ccccc2)s1	-0.35
Cc1ccc(C2C(C(=O)c3ccccc3)=NOC23C(=O)c2ccccc2C3=O)cc1 (stereo not given)	1.3
O=C(c1nn2c(c1Cl)NC(c1cccs1)CC2C(F)(F)F)N1CCCc2ccccc21 (stereo not given)	2.8
COC(=O)c1ccc(Cn2nc(C)c([N+](=O)[O-])c2C)o1	1.1
Cc1ccc(O)c(-c2cc(C(F)(F)C(F)F)on2)c1	2.4
CN(C)c1ccc(-c2nc3n(n2)C(c2cccnc2)C2=C(CCCC2=O)N3)cc1 (stereo not given)	1.2
COc1cc(-c2ncnn2-c2sc3c(c2C#N)CCCCC3)ccc1O	-3.5
Nc1nc(N2CCCCC2)ncc1S(=O)(=O)c1ccc(Cl)cc1	0.72
O=C(CCn1nnc(-c2cccc(Cl)c2Cl)n1)N/N=C/c1ccccc1Cl	3.2*
CCOC(=O)C1CCCN(C(=O)Cn2cnc3c2c(=O)n(C)c(=O)n3C)C1 (stereo not given)	7.2*
CSc1nnc(-c2cccc([N+](=O)[O-])c2)o1	-0.34
N#Cc1cccnc1N1CCN(C(=O)Nc2ccc(OC(F)(F)F)cc2)CC1	3.1*
CCOC(=O)C(=CNc1nc2ccc(F)cc2s1)C(=O)OCC	0.63
SMILES	Dicer processing
COc1cc(C)c(C(c2ccc(N(C)C)cc2)c2ccc(N(C)C)cc2)cc1C	-1.1
O=C(O)C(c1ccccc1)(c1ccccc1)c1ccccc1	1.1
O=C(CS(=O)(=O)c1ccc(Br)cc1)c1ccccc1	3.8*
O=c1nc(-c2ccccc2)c2ccccc2[nH]1	6.6
COc1ccc(C(Nc2cc(C)ccn2)c2ccc3ccc(C)nc3c2O)cc1 (stereo not given)	1.4
COCCOC(=O)C1=C(C)N=C2SCCC(=O)N2C1c1ccccc1Cl (stereo not given)	-0.24
CCOC(=O)[C@H]1C(=O)C[C@@](C)(O)[C@@H](C(=O)OCC)[C@@H]1c1ccccc1	1.1
Cc1cc(C)c(S(=O)(=O)Nc2cccc3ccc(C)nc23)c(C)c1	-0.95
CC(C)c1ccc(NC(=O)Nc2csc(Cc3c(Cl)cccc3Cl)n2)cc1	1.4
S=c1[nH]nc(Cc2n[nH]c(=S)n2-c2ccccc2)n1-c1ccccc1	3.3*
Cc1ccc(S(=O)(=O)N2CCN(Cc3ccc4c(c3)OCO4)CC2)cc1C	1.7
COC(=O)c1ccc(OCC(O)Cn2c(C)[n+](C)c3ccccc32)cc1 (stereo not given)	0.87
Cc1cc2oc3c(c(=O)c2cc1C)C(c1ccc(F)cc1)N(c1ccccn1)C3=O (stereo not given)	0.39
